Where “and” joins values, the source holds several entries; their conditions need not be identical. Equal values may be shown once. Records with an inconclusive call do not appear. Where a call stands in place of a potency, no number is given. Calls of active or inactive are those of the source. The call rests on the fitted dose curve; in most records, active means well fitted cell-killing curve with a large enough effect in the repeat runs; inconclusive means weak or mixed curves, or effect the other way; inactive means no such curve, though single readings can be large or run the other way.
experiment: qHTS assay to identify small molecule antagonists of the glucocorticoid receptor (GR) signaling pathway - cell viability counter screen (AID 720693); settings: GR-bla HeLa viability, CellTiter-Glo luminescence, 18 h, with 5 nM dexamethasone present; series mostly up to 58.5 µM; further: nearly all actives have a fitted effect of over 55% in size
Text: National Center for Advancing Translational Sciences [NCATS]
NIH Chemical Genomics Center [NCGC]
U.S. Environmental Protection Agency [EPA]
National Institutes of Environmental Health Sciences [NIEHS]
National Toxicology Program [NTP]
U.S. Food and Drug Administration [FDA]
The Glucocorticoid receptor (GR) is one of the members of the nuclear receptor family of ligand-dependent transcription factors. GR plays a critical role in carbohydrate, protein and lipid metabolisms and programmed cell death. CellSensor GR-bla HeLa cell line (Invitrogen) contains a beta-lactamase reporter gene under the control of the glucocorticoid response element stably integrated into HeLa cells, a cervical cancer cell line that expresses glucocorticoid receptor. The activation of the reporter gene under culture conditions can be detected by fluorescence intensity. This cell line has been used to screen the Tox21 10K compound library and to identify the compounds that inhibit the GR signaling. The cytotoxicity of the Tox21 compound library against the GR-bla HeLa cell line was tested in parallel by measuring the cell viability using CellTiter-Glo assay in the same wells.
Tox21 Assay Protocol Summary:
The GR-bla HeLa cells were dispensed at 1500 cells/5 ul/well in 1536-well black wall/clear bottom plates using a Multidrop Combi (ThermoFisher Scientific, Waltham, MA) dispenser. After the assay plates were incubated at a 37 C/5% CO2 incubator for 4 hours, 23 nL of compounds dissolved in DMSO, positive controls or DMSO only was transferred to the assay plate by a pintool station (Kalypsys, San Diego, CA), followed by addition of 1 uL of dexamethasone (5 nM, final concentration in the well). The plates were incubated at 37 C for 18 hours. After 1 uL of LiveBLAzerTM B/G FRET substrate was added using a Flying Reagent Dispenser (Aurora Discovery, San Diego, CA), the plates were incubated at room temperature (RT) for 2 hours, and fluorescence intensity was measured by an Envision plate reader (PerkinElmer, Shelton, CT). After measurement of bla assay, 3 ul CellTiter-Glo (Promega, Madison, WI) was added to measure the cytotoxicity and the plates were then incubated at RT for 30 min. The luminescence was measured using a ViewLux (Perkin Elmer) plate reader.
Potency means the concentration at half of the fitted maximal effect.

Row | Structure (SMILES) | Potency
1 | Cc1c(C(=O)O)c(O)cc2c1C(=O)c1c(O)c([C@@H]3O[C@H](CO)[C@@H](O)[C@H](O)[C@H]3O)c(O)c(O)c1C2=O | inactive
2 | NS(=O)(=O)O | inactive
3 | CC(C)c1c(C(=O)Nc2ccccc2)c(-c2ccccc2)c(-c2ccc(F)cc2)n1CC[C@@H](O)C[C@@H](O)CC(=O)O | inactive
4 | CC(C)NCC(O)c1ccc(O)c(O)c1 (stereo not given) | inactive
5 | O=S1(=O)OC(c2ccc(O)cc2)(c2ccc(O)cc2)c2ccccc21 | inactive
6 | CN(C)CCOC(C)(c1ccccc1)c1ccccn1 (stereo not given) | inactive
7 | CCOc1ccc(NC(C)=O)cc1 | inactive
8 | CCCCCCCCCCCCCCCC[N+](C)(C)Cc1ccccc1 | 21.3 µM (active) and 22.6 µM (active) and 35.3 µM (active)
9 | CCCCOC(=O)c1ccc(O)cc1 | inactive
10 | O=C1NC(=O)C(c2ccccc2)(c2ccccc2)N1 | inactive
11 | CC1(C)O[C@@H]2C[C@H]3[C@@H]4CCC5=CC(=O)C=C[C@]5(C)[C@@]4(F)[C@@H](O)C[C@]3(C)[C@]2(C(=O)CO)O1 | inactive
12 | O=C(O)CC(O)C(=O)O (stereo not given) | inactive
13 | NC(=O)n1c(O)c(C(=O)c2cccs2)c2cc(Cl)ccc21 | inactive
14 | Nc1c(N=Nc2ccc(-c3ccc(N=Nc4cc(S(=O)(=O)O)c5ccccc5c4N)cc3)cc2)cc(S(=O)(=O)O)c2ccccc12 | inactive
15 | OC[C@H]1O[C@H](O[C@]2(CCl)O[C@H](CCl)[C@@H](O)[C@@H]2O)[C@H](O)[C@@H](O)[C@H]1Cl | inactive
16 | CN(N=O)C(=O)N[C@@H]1[C@@H](O)[C@H](O)[C@@H](CO)O[C@@H]1O | inactive
17 | C/C=C/C=C/C(=O)O | inactive
18 | C=C1CC[C@H](O)C/C1=C\C=C1/CCC[C@]2(C)[C@@H]([C@H](C)CCCC(C)C)CC[C@@H]12 | 54.4 µM (active)
19 | Cc1cc(=O)oc2cc(O)ccc12 | inactive
20 | CC(=O)CCC(=O)O | inactive

Row | Structure (SMILES) | Potency
21 | COc1ccc(OC(F)(F)F)cc1CN[C@H]1CCCN[C@H]1c1ccccc1 | inactive
22 | CC(=O)C(=O)O | inactive
23 | C=CCc1ccc(O)c(OC)c1 | inactive
24 | Cc1ncc([N+](=O)[O-])n1CCO | inactive
25 | C1CCC(C(CC2CCCCN2)C2CCCCC2)CC1 (stereo not given) | 21.3 µM (active)
26 | CCc1nc(N)nc(N)c1-c1ccc(Cl)cc1 | inactive
27 | COc1ccc(C(Cl)=C(c2ccc(OC)cc2)c2ccc(OC)cc2)cc1 | inactive
28 | NC1CCCCC1 | inactive
29 | Cc1ccc(S(=O)(=O)O)cc1 | inactive
30 | O=C1OC2(c3ccccc31)c1cc(Br)c(O)c(Br)c1Oc1c2cc(Br)c(O)c1Br | inactive
31 | CN1CCC[C@H]1c1cccnc1 | inactive
32 | O=c1[nH]cc(F)c(=O)[nH]1 | inactive
33 | O=C(Nc1ncc([N+](=O)[O-])s1)c1cccs1 | 9.52 µM (active)
34 | Cc1cc(C)nc(NS(=O)(=O)c2ccc(N)cc2)n1 | inactive
35 | NC(=O)c1cccnc1 | inactive
36 | CCCCC(CC)C(=O)O (stereo not given) | inactive
37 | CCCCCCCCCCCC[N+](C)(C)Cc1ccccc1 | 8.49 µM (active) and 19.1 µM (active) and 18.9 µM (active)
38 | C=C(C)C(=O)OCC(C)O (stereo not given) | inactive
39 | CS(=O)(=O)OCCCCOS(C)(=O)=O | inactive
40 | CN1[C@@H]2CC(OC(=O)[C@H](CO)c3ccccc3)C[C@H]1[C@@H]1O[C@@H]12 (stereo not given in full) | inactive
